Results with a measured potency or affinity are listed apart.
Assays:
Staphylococcus aureus = conditions: Concentration 32 ug.mL-1; ASSAY_TEST Inhibition of Bacterial Growth; detection method Absorption (OD600); MEDIA CAMHB; plate type 384well; NBS; CORNING #3640; time 18 hr
Escherichia coli = conditions: Concentration 32 ug.mL-1; ASSAY_TEST Inhibition of Bacterial Growth; detection method Absorption (OD600); MEDIA CAMHB; plate type 384well; NBS; CORNING #3640; time 18 hr

Compound | Inhibition (Staphylococcus aureus) | Inhibition (Escherichia coli)
C=C[C@H]1[C@H](O[C@@H]2O[C@H](CO)[C@@H](O)[C@H](O)[C@H]2O)OC=C2C(=O)OCC[C@]21O [SWERTIAMARIN] | 25.69% | 13.89%
CN(C)C(=N)NC(=N)N.Cl [METFORMIN HYDROCHLORIDE] | 23.29% | –

Source: ChEMBL document CHEMBL4513158, “CO-ADD screening of RKDF (India) compounds”
